Assay [1] deals with Ribosomal protein S6 kinase beta-1 (Homo sapiens) (UniProt P23443). The conditions noted are these: at 1 µM.
The target is the same in assay [2]. As to conditions: at 10 µM.
Assay [3] concerns the target Serine/threonine-protein kinase Nek6 (Homo sapiens) (UniProt Q9HC98). As to conditions: at 1 µM.
Assay [4] shares this target. The conditions noted are these: at 10 µM.
In assay [5] the target is Serine/threonine-protein kinase Nek7 (Homo sapiens) (UniProt Q8TDX7). As to conditions: at 1 µM.
The target is the same in assay [6]. The conditions noted are these: at 10 µM.
In assay [7] the target is T1, Serine/threonine-protein kinase NLK (Homo sapiens) (UniProt Q9UBE8).
T1 sequence (whole entry): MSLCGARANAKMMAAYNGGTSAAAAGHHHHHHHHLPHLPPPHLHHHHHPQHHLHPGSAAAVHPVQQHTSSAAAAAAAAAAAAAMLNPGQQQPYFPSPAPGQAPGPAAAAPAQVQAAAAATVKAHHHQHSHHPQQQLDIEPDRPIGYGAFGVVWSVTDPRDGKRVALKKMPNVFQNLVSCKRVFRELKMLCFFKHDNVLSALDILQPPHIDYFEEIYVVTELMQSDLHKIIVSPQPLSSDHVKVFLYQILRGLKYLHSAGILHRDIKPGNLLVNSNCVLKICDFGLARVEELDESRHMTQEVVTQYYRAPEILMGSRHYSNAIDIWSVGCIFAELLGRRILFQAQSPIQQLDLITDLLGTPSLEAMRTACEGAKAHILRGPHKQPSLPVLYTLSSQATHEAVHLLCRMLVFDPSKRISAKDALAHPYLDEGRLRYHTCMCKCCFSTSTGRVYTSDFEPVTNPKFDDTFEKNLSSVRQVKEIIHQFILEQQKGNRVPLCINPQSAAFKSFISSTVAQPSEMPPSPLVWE
As to conditions: at 1 µM.

Assay [8] addresses T1, Serine/threonine-protein kinase NLK (Homo sapiens). The conditions noted are these: at 10 µM.
Assay [9] addresses Serine/threonine-protein kinase PAK 2 (Homo sapiens) (UniProt Q13177). The conditions noted are these: at 1 µM.
Assay [10] concerns the target Serine/threonine-protein kinase PAK 4 (Homo sapiens) (UniProt O96013). The conditions noted are these: at 1 µM.
Assay [11] has the same target. As to conditions: at 10 µM.
Assay [12] concerns the target Serine/threonine-protein kinase PAK 5 (Homo sapiens) (UniProt Q9P286). The conditions noted are these: at 1 µM.
The target is the same in assay [13]. The conditions noted are these: at 10 µM.
The target of assay [14] is Serine/threonine-protein kinase PAK 6 (Homo sapiens) (UniProt Q9NQU5). The conditions noted are these: at 1 µM.
For assay [15] the target is unchanged. As to conditions: at 10 µM.
The target in assay [16] is PAS domain-containing serine/threonine-protein kinase (Homo sapiens) (UniProt Q96RG2). The conditions noted are these: at 10 µM.
The target in assay [17] is Activated CDC42 kinase 1 (Homo sapiens) (UniProt Q07912). As to conditions: at 1 µM.
Assay [18] has the same target. As to conditions: at 10 µM.
For assay [19], the target named is ALK tyrosine kinase receptor (Homo sapiens) (UniProt Q9UM73). The conditions noted are these: at 1 µM.
Assay [20] concerns the target Serine/threonine-protein kinase PAK 2 (Homo sapiens) (UniProt Q13177). As to conditions: at 10 µM.

Sequence of Serine/threonine-protein kinase PAK 5 (Homo sapiens) (Q9P286 whole entry, looked up): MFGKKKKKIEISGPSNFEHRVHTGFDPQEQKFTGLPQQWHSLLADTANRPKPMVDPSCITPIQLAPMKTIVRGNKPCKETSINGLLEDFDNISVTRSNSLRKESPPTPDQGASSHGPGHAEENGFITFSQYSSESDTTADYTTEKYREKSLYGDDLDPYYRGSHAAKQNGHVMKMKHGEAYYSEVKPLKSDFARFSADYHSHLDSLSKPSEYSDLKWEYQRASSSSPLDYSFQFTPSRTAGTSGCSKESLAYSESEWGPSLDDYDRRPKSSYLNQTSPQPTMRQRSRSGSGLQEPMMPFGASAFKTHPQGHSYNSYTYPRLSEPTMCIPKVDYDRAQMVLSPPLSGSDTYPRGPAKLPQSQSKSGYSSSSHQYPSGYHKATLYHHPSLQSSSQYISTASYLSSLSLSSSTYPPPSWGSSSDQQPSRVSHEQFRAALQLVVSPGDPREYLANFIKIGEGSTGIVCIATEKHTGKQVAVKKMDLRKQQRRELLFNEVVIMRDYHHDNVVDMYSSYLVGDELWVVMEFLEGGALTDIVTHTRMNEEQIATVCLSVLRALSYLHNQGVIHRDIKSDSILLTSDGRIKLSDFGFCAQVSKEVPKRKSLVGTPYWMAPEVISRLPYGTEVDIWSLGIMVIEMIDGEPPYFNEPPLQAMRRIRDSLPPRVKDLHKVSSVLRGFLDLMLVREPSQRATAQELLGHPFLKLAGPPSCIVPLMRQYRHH
Sequence of Serine/threonine-protein kinase Nek7 (Homo sapiens) (Q8TDX7 whole entry, looked up): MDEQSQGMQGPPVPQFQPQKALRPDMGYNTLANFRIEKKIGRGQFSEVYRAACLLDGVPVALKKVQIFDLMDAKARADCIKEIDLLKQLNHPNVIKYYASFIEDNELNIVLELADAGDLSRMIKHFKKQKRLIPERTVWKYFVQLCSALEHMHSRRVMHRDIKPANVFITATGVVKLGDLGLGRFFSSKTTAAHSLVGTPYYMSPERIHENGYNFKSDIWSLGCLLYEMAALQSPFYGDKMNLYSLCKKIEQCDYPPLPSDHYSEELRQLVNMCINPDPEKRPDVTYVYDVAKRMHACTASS
Sequence of ALK tyrosine kinase receptor (Homo sapiens) (Q9UM73 19-1620 limits assumed): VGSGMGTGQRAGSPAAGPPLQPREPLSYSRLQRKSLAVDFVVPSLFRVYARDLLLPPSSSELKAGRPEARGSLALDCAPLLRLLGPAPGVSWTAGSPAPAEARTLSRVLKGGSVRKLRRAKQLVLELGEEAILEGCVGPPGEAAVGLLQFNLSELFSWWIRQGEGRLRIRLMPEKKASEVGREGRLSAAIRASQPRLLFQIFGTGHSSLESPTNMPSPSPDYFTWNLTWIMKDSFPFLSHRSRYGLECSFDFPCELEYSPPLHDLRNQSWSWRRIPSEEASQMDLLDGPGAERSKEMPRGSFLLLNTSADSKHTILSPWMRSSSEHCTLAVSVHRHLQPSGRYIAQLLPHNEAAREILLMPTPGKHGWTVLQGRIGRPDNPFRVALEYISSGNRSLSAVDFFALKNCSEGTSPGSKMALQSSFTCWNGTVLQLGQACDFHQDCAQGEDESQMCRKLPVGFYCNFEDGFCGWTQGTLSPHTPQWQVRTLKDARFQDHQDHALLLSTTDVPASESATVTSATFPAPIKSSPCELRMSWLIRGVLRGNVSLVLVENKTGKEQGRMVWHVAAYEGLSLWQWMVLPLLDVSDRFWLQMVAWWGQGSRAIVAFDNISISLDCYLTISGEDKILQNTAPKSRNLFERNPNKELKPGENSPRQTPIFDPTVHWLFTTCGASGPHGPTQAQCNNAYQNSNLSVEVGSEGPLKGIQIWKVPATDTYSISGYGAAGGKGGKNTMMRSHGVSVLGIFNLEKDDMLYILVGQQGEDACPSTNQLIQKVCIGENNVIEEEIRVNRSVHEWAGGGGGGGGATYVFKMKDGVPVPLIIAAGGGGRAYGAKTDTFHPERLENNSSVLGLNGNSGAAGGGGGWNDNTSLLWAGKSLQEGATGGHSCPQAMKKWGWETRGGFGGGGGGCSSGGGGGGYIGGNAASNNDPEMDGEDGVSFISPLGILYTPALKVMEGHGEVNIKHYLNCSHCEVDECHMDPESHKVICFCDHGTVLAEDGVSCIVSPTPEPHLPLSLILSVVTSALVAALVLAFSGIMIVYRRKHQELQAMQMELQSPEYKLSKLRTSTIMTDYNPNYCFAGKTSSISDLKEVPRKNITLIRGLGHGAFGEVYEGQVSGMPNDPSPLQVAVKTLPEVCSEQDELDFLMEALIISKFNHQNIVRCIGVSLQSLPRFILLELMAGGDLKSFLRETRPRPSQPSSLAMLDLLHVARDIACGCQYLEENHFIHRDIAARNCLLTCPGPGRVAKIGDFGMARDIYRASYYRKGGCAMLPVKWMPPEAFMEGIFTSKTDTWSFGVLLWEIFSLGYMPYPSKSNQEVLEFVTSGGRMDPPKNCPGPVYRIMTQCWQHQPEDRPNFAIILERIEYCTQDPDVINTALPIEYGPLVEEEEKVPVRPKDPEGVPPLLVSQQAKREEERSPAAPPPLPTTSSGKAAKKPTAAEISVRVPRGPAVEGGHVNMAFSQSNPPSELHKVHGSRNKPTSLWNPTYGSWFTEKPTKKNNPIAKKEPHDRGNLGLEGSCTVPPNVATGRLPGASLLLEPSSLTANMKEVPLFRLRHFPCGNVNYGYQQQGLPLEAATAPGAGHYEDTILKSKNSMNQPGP
Sequence of PAS domain-containing serine/threonine-protein kinase (Homo sapiens) (Q96RG2 whole entry, the tested form may be a part): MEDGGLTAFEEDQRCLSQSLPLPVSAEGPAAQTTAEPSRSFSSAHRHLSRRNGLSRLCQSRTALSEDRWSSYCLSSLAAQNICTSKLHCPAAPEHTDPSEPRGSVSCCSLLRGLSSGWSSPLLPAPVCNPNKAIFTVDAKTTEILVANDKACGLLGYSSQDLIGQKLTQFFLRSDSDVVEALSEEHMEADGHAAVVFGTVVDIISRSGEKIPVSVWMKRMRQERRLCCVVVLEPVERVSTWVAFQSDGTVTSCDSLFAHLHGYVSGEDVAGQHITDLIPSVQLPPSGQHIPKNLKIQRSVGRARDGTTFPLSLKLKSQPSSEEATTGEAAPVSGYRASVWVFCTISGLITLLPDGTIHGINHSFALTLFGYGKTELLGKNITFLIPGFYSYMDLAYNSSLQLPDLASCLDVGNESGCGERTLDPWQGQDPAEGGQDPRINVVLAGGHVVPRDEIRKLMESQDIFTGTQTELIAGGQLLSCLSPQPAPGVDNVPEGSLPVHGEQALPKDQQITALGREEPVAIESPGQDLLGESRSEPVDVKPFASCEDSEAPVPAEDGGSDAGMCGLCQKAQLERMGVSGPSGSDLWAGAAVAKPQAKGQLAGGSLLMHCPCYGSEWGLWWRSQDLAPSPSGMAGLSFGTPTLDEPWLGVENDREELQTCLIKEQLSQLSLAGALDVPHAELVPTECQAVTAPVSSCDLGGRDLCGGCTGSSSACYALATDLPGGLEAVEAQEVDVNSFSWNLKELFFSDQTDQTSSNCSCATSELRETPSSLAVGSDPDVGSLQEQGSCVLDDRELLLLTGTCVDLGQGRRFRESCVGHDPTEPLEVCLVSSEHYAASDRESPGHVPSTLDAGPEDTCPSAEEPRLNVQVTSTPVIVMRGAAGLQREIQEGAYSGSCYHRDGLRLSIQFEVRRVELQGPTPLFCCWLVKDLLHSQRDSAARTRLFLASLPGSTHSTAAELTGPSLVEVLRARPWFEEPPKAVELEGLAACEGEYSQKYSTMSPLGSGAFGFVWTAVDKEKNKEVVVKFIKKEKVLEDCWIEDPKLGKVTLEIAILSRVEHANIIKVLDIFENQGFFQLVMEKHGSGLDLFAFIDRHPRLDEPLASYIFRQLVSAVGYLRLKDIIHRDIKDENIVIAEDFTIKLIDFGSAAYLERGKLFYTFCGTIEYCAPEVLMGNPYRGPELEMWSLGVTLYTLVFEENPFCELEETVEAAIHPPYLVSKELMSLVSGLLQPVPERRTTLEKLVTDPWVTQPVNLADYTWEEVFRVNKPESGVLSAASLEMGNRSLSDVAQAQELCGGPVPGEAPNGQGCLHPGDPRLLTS
Sequence of Serine/threonine-protein kinase PAK 4 (Homo sapiens) (O96013 whole entry, looked up): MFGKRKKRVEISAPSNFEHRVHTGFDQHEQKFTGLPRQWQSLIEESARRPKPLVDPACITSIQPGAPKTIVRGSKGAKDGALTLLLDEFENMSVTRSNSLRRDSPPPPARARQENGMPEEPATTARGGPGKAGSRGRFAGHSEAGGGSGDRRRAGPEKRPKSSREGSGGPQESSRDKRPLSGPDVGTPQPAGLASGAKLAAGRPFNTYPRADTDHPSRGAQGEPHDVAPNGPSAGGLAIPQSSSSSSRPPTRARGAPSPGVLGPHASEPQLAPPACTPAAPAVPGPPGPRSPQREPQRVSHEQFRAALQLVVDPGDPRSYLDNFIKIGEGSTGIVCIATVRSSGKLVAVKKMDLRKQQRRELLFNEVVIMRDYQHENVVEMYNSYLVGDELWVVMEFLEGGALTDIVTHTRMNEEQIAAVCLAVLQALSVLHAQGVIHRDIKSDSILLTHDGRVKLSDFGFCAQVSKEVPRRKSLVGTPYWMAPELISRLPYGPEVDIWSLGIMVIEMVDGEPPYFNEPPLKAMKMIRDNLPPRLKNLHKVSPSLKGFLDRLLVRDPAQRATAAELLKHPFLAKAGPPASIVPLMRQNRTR
Sequence of Ribosomal protein S6 kinase beta-1 (Homo sapiens) (P23443 whole entry, looked up): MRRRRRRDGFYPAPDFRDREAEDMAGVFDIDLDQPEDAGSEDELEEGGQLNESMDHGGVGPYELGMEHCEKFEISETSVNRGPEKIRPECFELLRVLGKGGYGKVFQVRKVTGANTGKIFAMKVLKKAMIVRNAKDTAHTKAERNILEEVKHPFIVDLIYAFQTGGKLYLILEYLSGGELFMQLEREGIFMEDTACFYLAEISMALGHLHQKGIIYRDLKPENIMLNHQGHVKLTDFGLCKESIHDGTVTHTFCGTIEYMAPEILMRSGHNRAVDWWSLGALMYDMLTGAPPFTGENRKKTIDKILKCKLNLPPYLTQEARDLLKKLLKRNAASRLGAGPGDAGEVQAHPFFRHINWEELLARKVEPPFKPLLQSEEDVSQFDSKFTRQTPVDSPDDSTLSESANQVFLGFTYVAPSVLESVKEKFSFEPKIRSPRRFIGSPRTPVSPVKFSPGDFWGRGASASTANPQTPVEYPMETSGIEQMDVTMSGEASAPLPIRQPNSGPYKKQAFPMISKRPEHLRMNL

In the case of `Cn1c2ccccc2c2c3c(c4c5ccccc5n(CCC#N)c4c21)CNC3=O`, the residual activity was 1% in [1]; 4% in assay [2]; 93% (inactive) in [3]; 113% in [4]; 95% (inactive) in assay [5]; 80% (inactive) in assay [6]. Further, the residual activity worked out at 50% in assay [7]; 41% in assay [8]; 101% in assay [9]; 3% in assay [10]; 2% in [11]; 12% in assay [12]. Also, the residual activity in [13] came to 14%; in assay [14], 4%; in assay [15], 2%; in assay [16], 49%; in assay [17], 3%; in assay [18] it was 0%. In addition, the residual activity in assay [19] is 0%.
Consider `COc1cc2c(cc1OC)-c1n[nH]c(Nc3cccc(F)c3)c1C2`, for which the residual activity is 63% in [1]; 79% in assay [2]; 113% (inactive) in assay [6]; 54% in [7]; 17% in assay [8]; 98% in [14]. The figures for the residual activity in assay [15] and in [19] were 99% and 74%, respectively.
In the case of `CC(C)(C)n1nc(Cc2cccc3ccccc23)c2c(N)ncnc21`, the residual activity is 118% in assay [1]; 96% in assay [2]; 94% (inactive) in assay [3]; 116% in [4]; 90% (inactive) in assay [5]; 44% in assay [7]. In addition, the residual activity in [8] came to 15%; in assay [9], 98%; in [20], 49%; in assay [10], 88%; in assay [11] it was 61%; in assay [12], 88%. Moreover, the residual activity in [13] worked out at 77%; in assay [14], 98%; in [15] it was 79%; in assay [16], 71%; in [17], 6%; in assay [18] it was 2%. Moreover, in assay [19], the residual activity worked out at 89%.
For `NC(=O)Nc1sc(-c2ccc(F)cc2)cc1C(N)=O`, the residual activity in [1] was 78%; in assay [2] it was 39%; in assay [3], 104% (inactive); in assay [4] it was 106%; in [5], 102% (inactive); in assay [6], 103% (inactive). The residual activity came to 89% in assay [7]; 61% in assay [8]; 93% in assay [9]; 71% in assay [20]; 55% in assay [10]; 14% in [11]. For the same molecule, the residual activity in [12] stood at 67%; in [13], 27%; in assay [14] it was 88%; in assay [15], 40%; in assay [16], 96%; in assay [17] it was 10%. Moreover, the results for the residual activity in assay [18] and in assay [19] were 2% and 78%, respectively.
In the case of `O=C(c1cc2cc(O)ccc2[nH]1)c1cc2cc(O)ccc2[nH]1`, the residual activity came to 73% in [1]; 18% in [2]; 61% in [7]; 19% in assay [8]; 100% in assay [9]; 83% in assay [20]. Also, the residual activity in [10] was 71%; in assay [11] it was 30%; in [14] it was 83%; in assay [15] it was 52%; in assay [17], 64%; in assay [18], 24%. For the same molecule, the residual activity in assay [19] was 68%.
On to `COc1cc2nccc(Oc3ccc(NC(=S)NC(=O)c4ccccc4C)cc3)c2cc1OC`, for which the residual activity is 66% in assay [1]; 61% in [2]; 95% (inactive) in assay [3]; 98% (inactive) in assay [5]; 91% (inactive) in assay [6]; 81% in assay [7]. The residual activity in assay [8] was 60%; in [9] it was 98%; in assay [20], 87%; in [10], 88%; in assay [11], 90%; in assay [12], 83%. Besides, the residual activity is 67% in assay [13]; 95% in [14]; 64% in assay [15]; 24% in assay [17]; 8% in [18]; 79% in [19].
Regarding `O=C(O)/C=C/c1cc(Br)c(Br)c(Br)c1Br`, the residual activity was 84% in assay [1]; 70% in assay [2]; 96% (inactive) in [3]; 86% in [4]; 97% in assay [9]; 95% in assay [20]. Also, the residual activity amounted to 108% in assay [10]; 101% in [11]; 82% in assay [13]; 102% in assay [14]; 76% in [15]; 6% in [16]. The residual activity in assay [17] is 79%; in [18], 63%; in [19] it was 88%.
For the molecule `O=C1Cc2c([nH]c3ccc(Br)cc23)-c2ccccc2N1`, the residual activity was 66% in assay [1]; 53% in assay [2]; 100% (inactive) in assay [5]; 94% (inactive) in [6]; 83% in assay [7]; 54% in [8]. In addition, the residual activity in assay [9] was 91%; in [20] it was 75%; in assay [10], 25%; in [11] it was 3%; in [12], 35%; in assay [13], 17%. Besides, the residual activity in assay [17] stood at 24%; in assay [18] it was 3%; in assay [19], 88%.
Regarding `O=c1cc(N2CCNCC2)oc2c(-c3ccccc3)cccc12`, the residual activity in [1] was 69%; in assay [2], 65%; in [3], 80% (inactive); in assay [5], 104% (inactive); in assay [6] it was 95% (inactive); in [7], 99%. Moreover, the residual activity in assay [8] worked out at 77%; in assay [9], 98%; in assay [20], 80%; in [10], 102%; in assay [11], 85%; in assay [12], 104%. For the same molecule, the residual activity was 95% in assay [13]; 89% in assay [14]; 82% in assay [15]; 51% in [16]; 88% in assay [17]; 69% in assay [18]. Also, the residual activity in assay [19] is 69%.
As for `CC(C)c1nn(-c2c(Cl)cccc2Cl)c2nc(Cc3ccc(OCCO)cc3)[nH]c(=O)c12`, the residual activity was 81% in [1]; 59% in assay [2]; 87% (inactive) in assay [5]; 84% (inactive) in assay [6]; 88% in assay [7]; 46% in assay [8]. The residual activity was 88% in assay [9]; 69% in assay [20]; 84% in [10]; 32% in assay [11]; 73% in [12]; 21% in [13]. In addition, the residual activity amounted to 79% in assay [14]; 51% in assay [15]; 63% in [17]; 31% in [18]; 78% in assay [19].
`COc1cc2ncnc(Nc3cccc(Cl)c3)c2cc1OC`: the residual activity was 82% in assay [1]; 59% in assay [2]; 109% (inactive) in assay [3]; 117% in assay [4]; 102% (inactive) in [5]; 115% (inactive) in [6]. The residual activity in assay [9] turned out to be 126%; in assay [20] it was 111%; in assay [12] it was 109%; in [13] it was 84%; in assay [14], 102%; in assay [15] it was 87%. In addition, the values for the residual activity in [17], in assay [18] and in assay [19] were 34%, 6% and 100%, respectively.
As for `O=C1NC(=O)C(c2cn(CCCO)c3ncccc23)=C1c1cnccn1`, the residual activity in [1] amounted to 91%; in [2], 76%; in assay [7] it was 98%; in assay [8] it was 93%; in [9], 89%; in [20], 99%. Also, the residual activity in [14] was 78%; in [15] it was 75%; in [16] it was 89%; in assay [17] it was 82%; in assay [18], 71%; in assay [19], 84%.

The values are drawn from ChEMBL document CHEMBL2218924, “A broad activity screen in support of a chemogenomic map for kinase signalling research and drug discovery” (Biochem J, 2013).
